Only some compounds are listed: those with a hit (about 5.5% of all), similar ones and a draw of the others.
CBFb RUNX1 block: blocks binding between human CBF-beta and RUNX1; Potency, µM (doses to about 59.8 µM), for the others: at the top dose activity, negative = inhibition, actives largely listed as inhibitors; Q01196+Q13951; AlphaScreen CBFb-His/RUNX1-biotin binding, biochemical; AID 1477; 230,000 tested, under 10 active; also: % of control where 0% means no effect
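Room-temperature protein-protein interaction test with 30 nM each of His-tagged CBF-beta and biotinylated RUNX1, 15 min with compound, then 90 min with nickel plus streptavidin beads. Signal read in AlphaScreen mode.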
Six1-Eya2 blk: inhibitors of human Six1/Eya2 interaction; Q15475+O00167; actives 0.56% (n = 360,000); AlphaScreen GST-Six1/His-Eya2 binding, biochemical; hits give low values; activity change, % (no concentration beside the values); in the data active = activity change below about -65%; inconclusive = mostly about -30% to -63%; also: % is scaled to controls: 0 for no effect and ±100 for the full control effect
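GST-Six1 + His-Eya2 (5X stock: 250/500 nM); Tris pH 8.0, 300 mM NaCl, 0.05% BSA, 0.02% Tween 20; GSH donor/Ni acceptor beads; 1 h 37 °C dark; AlphaScreen readout.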
CtBP-E1A inh: CtBP/E1A binding inhibition; activity change, % (test concentration not listed); actives 0.49% (n = 340,000); AID 651724; AlphaScreen GST-E1A/His-CtBP binding, 1536-well; hits give low values; in the data active = activity change below about -65%; inconclusive = mostly about -30% to -63%; also: % is scaled to controls: 0 for no effect and ±100 for the full control effect
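GST-E1A and His-tagged CtBP (125 nM each as 5X stock) were preincubated with pin-transferred compound for 2 h at 37 °C in the dark, then glutathione donor and nickel acceptor beads were added for 1 h before AlphaScreen reading.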
MBNL1 CUG block: MBNL1-poly(CUG) RNA binding inhibition. TR-FRET MBNL1-His/biotin-(CUG)12 binding, 665/545 ratio. Q9NR56. actives 0.036% (n = 280,000). Potency, µM (highest dose often 57.5 µM), inactives show at the highest dose activity change, negative = inhibition, most hits filed as inhibitors; active = well fitted inhibition curve with a large enough effect in the signal ratio, with a control signal flat, not every such curve was filed as active; inconclusive = small, poorly fitted or top-dose-only effect, or effect the other way, or a change in a side signal; inactive = no such curve, though single readings can be large or run the other way; the % refers to the signal ratio; also: potency is read from the fitted curve at half-maximal effect; % is scaled to controls: 0 for no effect and ±100 for the full control effect
Target sequence (Q9NR56 whole entry, looked up): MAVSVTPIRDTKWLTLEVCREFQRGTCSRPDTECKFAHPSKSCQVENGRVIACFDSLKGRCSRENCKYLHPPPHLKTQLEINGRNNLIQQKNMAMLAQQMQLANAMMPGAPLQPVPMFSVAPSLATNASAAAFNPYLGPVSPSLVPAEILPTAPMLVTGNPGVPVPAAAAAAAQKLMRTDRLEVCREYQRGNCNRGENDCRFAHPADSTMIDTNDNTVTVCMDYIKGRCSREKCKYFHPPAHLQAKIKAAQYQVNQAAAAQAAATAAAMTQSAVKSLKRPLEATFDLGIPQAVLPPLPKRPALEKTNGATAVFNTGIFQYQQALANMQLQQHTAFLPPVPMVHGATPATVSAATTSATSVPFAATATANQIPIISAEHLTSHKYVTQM
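Compound titration spanned 92 nM–58 uM against the MBNL1-His/biotin-(CUG)12 complex. After 60 min at room temperature with 5 nM streptavidin-XL665 and 0.055 ng/ul terbium anti-His, ratiometric 665/545 nm emission (Ex 340 nm) normalized to controls.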
RORgamma inh: blocks mouse ROR gamma transcriptional activity | Potency, µM (highest dose often 53.6 µM), for the others: at the highest dose activity change, negative = inhibition, hits mostly inhibitors | actives 5.4% (n = 310,000) | P51450 | Drosophila S2 Gal4-RORgamma UAS-luciferase reporter, 20 h; also: potency is read from the fitted curve at half-maximal effect; % is scaled to controls: 0 for no effect and ±100 for the full control effect; nearly all actives have a fitted effect of over 60% in size
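A Gal4/UAS one-hybrid system in insect cells: metallothionein-promoter Gal4–ROR gamma fusion plus Photinus luciferase reporter. Copper sulfate 700 uM final, 20 hr ambient incubation, luminescent detection after 10 min with reagent.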
Gal4-VP16 FLuc: inhibits Gal4-VP16 luciferase reporter, ROR gamma counter-screen. Drosophila S2 Gal4-VP16 UAS-luciferase, luminescence, 20 h. Potency, µM (series often up to 53.6 µM), without a hit: at the highest dose activity, negative = inhibition, most hits filed as inhibitors. actives 3.5% (n = 310,000). AID 2546;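 also: Gal4-VP16 expression switched on by copper sulfate through the metallothionein promoter; potency is read from the fitted curve at half-maximal effect; % is scaled to controls: 0 for no effect and ±100 for the full control effect; nearly all actives have a fitted effect of over 50% in size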
* hit, by the source's call; ? = inconclusive; . = not tested or not shown; [ ] = remark or other dose. Unless noted, calls follow the shape of the dose curve; as a rule, active = well fitted curve in the direction sought with a large enough effect; inconclusive = small, poorly fitted or top-dose-only effect, or another doubt; inactive = no such curve, though single readings can be large; an effect the other way counts as inactive or inconclusive.

SMILES | CBFb RUNX1 block | Six1-Eya2 blk | CtBP-E1A inh | MBNL1 CUG block | RORgamma inh | Gal4-VP16 FLuc
C/C(=N\NC(=O)c1cc(C)oc1C)c1ccc(N2CCOCC2)cc1 | 12% | 0 | -2 | 1% | ? | 4%
C=CCn1c(-c2cc(OC)c(OC)c(OC)c2)n[nH]c1=S | -3% | 0 | 0 | 7% | ? | ?
CN(C)CCCN(C(=O)CCOc1ccccc1)c1nc2c(F)cccc2s1 | -1% | -7 | 0 | -14% | 8.9µM* | -30%
N=c1c2c(-c3ccccc3)c(-c3ccccc3)n(Cc3ccco3)c2ncn1Cc1ccco1 | -27% | -28 | -27 | -1% | ? | 28µM*
Cc1cc(N2CCCC2)ccc1NC(=O)COc1cccc(C(F)(F)F)c1 | . | -8 | -17 | 1% | 11µM* | ?
CN(C)c1ncnc2c1ncn2C1CCCO1 (configuration not stated) | . | 7 | -1 | . | . | .
CCOC(=O)C(=N/O)/C(C)=N/NC(=O)C(=O)Nc1cc(Cl)ccc1Cl | -5% | -8 | -2 | -6% | 11µM* | 22µM*
O=C1NC(Nc2nccs2)(C(F)(F)F)C(=O)N1CCc1ccccc1 (configuration not stated) | 2% | -14 | -3 | -4% | 13µM* | ?
c1ccc2sc(N3CCCCC3)nc2c1 | . | 2 | 8 | . | . | .
O=S(=O)(c1cc(Cl)cc(Cl)c1)N1CCC2CC1c1cc(Cl)ccc12 (configuration not stated) | . | 19 | 11 | . | . | .
CCN(CC)c1ccc(/C=N/NC(=S)NCc2ccc(OC)cc2)cc1 | -19% | -8 | -16 | -2% | 0.89µM* | 1.4µM*
CCOc1cc(NC(=S)NCC(C)C)c(OCC)cc1NC(=O)c1ccco1 | 5% | -8 | -4 | 8% | 5µM* | 7.9µM*
COc1ccc(S(=O)(=O)Nc2ccc(-n3cccc3)cc2)cc1 | . | -20 | -4 | ? | 11µM* | 11µM*
COc1ccc(C2=NN(C(=O)C(O)c3ccccc3)C(O)(C(F)(F)F)C2)cc1 (configuration not stated) | . | 0 | -2 | -3% | 7% | -5%
COc1ccc(NC(=O)N2CC[C@@]3(CCCN(C(=O)c4ccc(OC)cc4)C3)C2)cc1 | . | . | . | . | -15% | -5%
Cc1cc(-c2ccc(C)c(S(=O)(=O)NCc3ccc(OC(C)C)cc3)c2)on1 | . | 10 | 1 | -6% | 15% | -3%
Cc1ccc(NC(=S)N(C)C(c2ccccc2)c2ccccc2)cc1C | . | -3 | . | -6% | 3.5µM* | 10µM*
Cc1c(C(=O)Nc2nccs2)sc2nc(-c3cccs3)cc(C(F)(F)F)c12 | 4% | 0 | 5 | -9% | 0.79µM* | 3.2µM*
O=C(N/N=C1\CC(c2ccccc2)Oc2ccccc21)c1cccnc1 (configuration not stated) | -18% | 2 | 7 | -6% | 5.6µM* | 4µM*
C/C=N\NC(=O)COc1cc(C)ccc1C | 3% | -10 | . | 6% | 13µM* | -1%
Oc1c(C(c2cccs2)N2CCN(c3ccccc3)CC2)ccc2cccnc12 (configuration not stated) | -15% | . | . | 7% | 5µM* | 7.9µM*
COc1ccc(N(CC(=O)N2CCOCC2)S(C)(=O)=O)cc1Cl | . | -1 | 6 | 3% | -29% | -2%
CC(C)CC(=O)/C=C/n1c(=S)oc2ccccc21 | 1% | -9 | -2 | . | -96% | 11µM*
CCC(CO)Oc1cc(NC(=O)c2cccc(Cl)c2)c2ncn(C(C)C)c2c1 (configuration not stated) | . | -7 | 1 | . | . | .
CN(C(=O)COC(=O)c1ccc(=O)n(Cc2ccccc2)n1)C1CCS(=O)(=O)C1 (configuration not stated) | . | 4 | 8 | . | . | .
SMILES | CBFb RUNX1 block | Six1-Eya2 blk | CtBP-E1A inh | MBNL1 CUG block | RORgamma inh | Gal4-VP16 FLuc
CC(=O)Nc1ccc(C(=O)N/C(=C/c2ccccc2)C(=O)N2CCCCC2)cc1 | . | 2 | 3 | 0% | -20% | 8%
CCCCNC(=S)N/N=C/c1cccc(OCC)c1O | 4% | -2 | -14 | -6% | 4.5µM* | 13µM*
CCNc1nc(ON=C(C)C)nc(N(C)C)n1 | 3% | -1 | 1 | 2% | 14µM* | 0%
COc1cc(N=C2C(=O)N3CCCc4cccc2c43)cc(OC)c1 | -8% | 6 | -76* | 25% | 1% | 6%
COC(=O)N/N=C1\CCCc2c(C)cc(C)cc21 | 4% | 12 | -2 | 5% | 5% | -3%
O=C(Cn1nnc(-c2ccccc2)n1)N/N=C/c1cc([N+](=O)[O-])ccc1O | -4% | ? | 10 | -23% | -4% | -26%
O=C(Oc1cccc2cccnc12)c1cccc([N+](=O)[O-])c1 | 7% | -69* | -75* | 21% | 3.5µM* | 3.2µM*
COc1ccc(S(=O)(=O)N2CCC(C(=O)Nc3cc(Cl)ccc3N3CCOCC3)CC2)cc1OC | . | -18 | -8 | . | . | .
c1nc(NC2CC2)c2cc(-c3ccoc3)ccc2n1 | . | . | . | . | 1% | -17%
CCCc1ccc(C(=O)NC(=O)c2ccccc2O)cc1 | 6% | -4 | 4 | -1% | 2.8µM* | 1.6µM*
C/C(C/C(C)=C1/SC(=S)NC1=O)=C1\SC(=S)NC1=O | -22% | -71* | ? | 71% | -14% | 6%
c1ccc(-c2nc(-c3cccc4ccccc34)c(Nc3ccc4ccccc4c3)o2)cc1 | -16% | . | . | . | 5.6µM* | 1%
COc1ccc(C(=O)Nn2c(SCC(=O)N3CCC(C)CC3)nc3ccccc3c2=O)cc1 | -2% | ? | -71* | 6% | 10µM* | 10µM*
c1ccc(-c2noc(-c3ccco3)n2)nc1 | 6% | -6 | -5 | 2% | ? | ?
Cc1ccc(OCC(=O)NC(=S)Nc2cccc(C)n2)cc1 | 10% | 8 | -14 | -5% | -43% | 2%
COc1ccc2[nH]c(C)c(CCN(Cc3cccs3)C(=S)Nc3ccc(F)cc3)c2c1 | -8% | -20 | -1 | 1% | -35% | -27%
COc1ccc(CC(=O)NNC(=O)COc2ccc(Cl)cc2C)cc1S(=O)(=O)N1CCOCC1 | . | 6 | -4 | . | . | .
C=CCn1c(-c2cccn(Cc3cccc(Cl)c3)c2=O)n[nH]c1=S | 9% | 3 | 4 | 13% | 13µM* | ?
COC(=O)C/C=C\[C@H](C)[C@@H](OCc1ccccc1Br)C(C)C | 11%[13.1 µM] | . | . | . | -18%[10 µM] | -6%[10 µM]
CCOc1ccc(C2C3=C(CCCC3=O)Nc3nc(C(F)(F)F)nn32)cc1OC (configuration not stated) | 5% | 8 | -4 | -1% | 22% | 1%

Compound activity as filed in PubChem BioAssay.
